The list is not random: actives were taken first. Their share in the collection is about 18%.
TGFb inhibitor: TGF-b pathway inhibition. Potency, µM (highest dose often 46.1 µM), for the others: at the top dose activity, negative = inhibition, hits mostly inhibitors. 410,000 compounds, 1.2% hits. HepG2 CAGA-GFP TGF-b/SMAD3 reporter, GFP fluorescence, 18 h; TGF-beta stimulated, 500 pg/mL final. AID 588855; also: potency is read from the fitted curve at half-maximal effect; % is scaled to controls: 0 for no effect and ±100 for the full control effect; nearly all actives have a fitted effect of over 65% in size
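Read-out: total well GFP (ex488/em500-530) summed from mean per-cell fluorescence. Cells: HEPG2 CAGA-GFP, 1% FBS DMEM, 18 h at 37 degrees C with 500 pg/mL final TGF-beta. Unstimulated wells served as the full-inhibition control; stimulated DMSO wells = 0%.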
IL1B secr inh: inhibitors of inflammasome signaling (IL-1 beta secretion) | THP-1 LPS/ATP IL-1B secretion, AlphaLISA, 16 h; hits give low values | AID 743279 | activity change, % at 57.5 µM | 360,000 compounds, 4.7% hits; in the data active = activity change below about -50%; inconclusive = mostly about -30% to -49%; also: % is scaled to controls: 0 for no effect and ±100 for the full control effect
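THP-1 cells pretreated 1 hr with compounds (up to 57.5 uM final), then stimulated with LPS (250 ng/mL final) plus ATP (1.25 mM final); secreted IL-1B measured by AlphaLISA after 16 hr, decreased signal indicating inhibition.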
HepG2 tox: HepG2 cytotoxicity, counter-screen for TGF-b inhibitors. HepG2 CAGA-GFP viability, ATP luminescence, 18 h. Potency, µM (top dose mostly 46.1 µM), for inactives: at the top dose activity change, negative = cytotoxicity, actives largely listed as cytotoxic. 410,000 compounds, 0.76% hits. AID 588856; also: potency is read from the fitted curve at half-maximal effect
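CellTiter-Glo luminescence gave cytotoxicity after 18 hours at 37 degrees C. The cells were HepG2 CAGA-GFP in 1% FBS DMEM, stimulated with 500 pg/mL TGF-beta after compound addition. %Activity was normalised to no-cell wells (complete cell-killing) and DMSO (no toxicity), and curves were fitted and classified.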
DT40 TDP1 no CPT: qHTS for Inhibitors of human tyrosyl-DNA phosphodiesterase 1 (TDP1): qHTS in cells in absence of CPT; DT40 Tdp1-/- hTDP1 cells, no CPT, ATP luminescence, 48 h; Potency, µM (doses to about 46.2 µM), for the others: at the highest dose activity change, negative = growth inhibition, usual class: inhibitors; 420,000 compounds, 15% hits; AID 686978, 2013; also: potency is read from the fitted curve at half-maximal effect; % is scaled to controls: 0 for no effect and ±100 for the full control effect; nearly all actives have a fitted effect of over 55% in size
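Growth of hTDP1-complemented DT40 Tdp1-knockout cells is measured by ATP luminescence after at least 48 hr compound exposure at 37 °C, with DMSO substituting for the 20 nM CPT used in the parallel screen.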
TDP1 cell CPT: DT40-hTDP1 cell growth loss with CPT. chicken DT40 Tdp1-/-;hTDP1 cells + 20 nM CPT, ATP luminescence, 48 h. Potency, µM (titrated, usually from 46.2 µM), inactives show top-dose activity change, negative = growth inhibition, usual class: inhibitors. 420,000 compounds, 12% hits; also: potency is read from the fitted curve at half-maximal effect; % is scaled to controls: 0 for no effect and ±100 for the full control effect; nearly all actives have a fitted effect of over 55% in size
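Chicken DT40 Tdp1-/- cells stably complemented with human TDP1 were seeded at 400 cells/well in medium containing 20 nM camptothecin, exposed to pin-transferred compounds, and grown at 37 °C for at least 48 hr. Viability was read as ATP luminescence.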
TDP1 inh: blocks human tyrosyl-DNA phosphodiesterase 1 | Q9NUW8 | recombinant TDP1, AlphaScreen DNA substrate cleavage | Potency, µM (highest dose often 130 µM), for the others: top-dose activity change, negative = inhibition, most hits filed as inhibitors | 350,000 compounds, 0.28% hits | AID 485290; also: potency is read from the fitted curve at half-maximal effect; % is scaled to controls: 0 for no effect and ±100 for the full control effect; nearly all actives have a fitted effect of over 40% in size
Target sequence (Q9NUW8 whole entry, looked up): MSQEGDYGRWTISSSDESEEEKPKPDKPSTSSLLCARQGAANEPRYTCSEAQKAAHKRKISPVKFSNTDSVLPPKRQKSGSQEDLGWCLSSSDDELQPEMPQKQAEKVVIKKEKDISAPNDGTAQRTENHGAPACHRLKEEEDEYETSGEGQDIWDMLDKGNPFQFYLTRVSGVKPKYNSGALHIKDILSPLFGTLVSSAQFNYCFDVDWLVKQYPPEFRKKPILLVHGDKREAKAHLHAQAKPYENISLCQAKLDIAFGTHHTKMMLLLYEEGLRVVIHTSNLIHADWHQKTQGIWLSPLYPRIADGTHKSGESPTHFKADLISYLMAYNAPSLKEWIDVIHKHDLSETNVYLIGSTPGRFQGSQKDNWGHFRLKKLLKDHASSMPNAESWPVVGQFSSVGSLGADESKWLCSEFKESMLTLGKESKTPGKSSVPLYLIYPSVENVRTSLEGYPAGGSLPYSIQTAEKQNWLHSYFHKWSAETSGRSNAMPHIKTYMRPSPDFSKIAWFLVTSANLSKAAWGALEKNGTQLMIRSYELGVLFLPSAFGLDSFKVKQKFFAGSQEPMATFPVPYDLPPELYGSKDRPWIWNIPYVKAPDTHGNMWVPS
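Signal: AlphaScreen proximity between streptavidin donor and anti-FITC acceptor beads on intact substrate. Reaction: Tdp1 1 nM, substrate 15 nM final, 5 min RT after 15 min compound preincubation.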
* marks the source's active call; other numbers are inactive results; ? = inconclusive; · = not tested or not shown; [ ] = another dose, or the depositor's remark. Unless noted, calls follow the shape of the dose curve; as a rule, active = well fitted curve in the direction sought with a large enough effect; inconclusive = small, poorly fitted or top-dose-only effect, or another doubt; inactive = no such curve, though single readings can be large; an effect the other way counts as inactive or inconclusive.

SMILES	TGFb inhibitor	IL1B secr inh	HepG2 tox	DT40 TDP1 no CPT	TDP1 cell CPT	TDP1 inh
Cc1cccc(N/C=C/c2onc(C)c2[N+](=O)[O-])c1	31%	3	-25%	9.2µM*	?	4%
CC(=O)NC(c1ccccc1)c1nc(-c2cccnc2)cs1 (centres undefined)	28%	10	1%	-12%	-1%	·
CN(Cc1ccccc1)S(=O)(=O)c1ccc(Cl)c(C(=O)NCCCN2CCCC2=O)c1	-13%	24	7%	16µM*	?	·
CC[n+]1ccc(/C=C2\Sc3ccccc3N2CCCS(=O)(=O)[O-])c2ccccc21	?	58	6%	2%	1%	50µM*
CCc1ccccc1N(C)C(=O)c1cc2c(s1)-c1c(C)cccc1OC2	?	·	-25%	23µM*	23µM*	·
CSc1nc2nc3c(c(=O)n2[nH]1)CN(Cc1ccccc1)CC3	0%	0	-3%	?	26µM*	6%
Cc1ccc(C(C)C)c(OCc2nn(CC(=O)c3ccc(OC(F)F)cc3)c3[n+]2CCCCC3)c1	?	-107*	-97%	0.58µM*	0.58µM*	8%
COc1cccc(CN2CC(C(=O)N3CCCC3)CCC2=O)c1 (centres undefined)	10%	2	11%	22%	5%	3%
COc1cc(C(=O)O/N=C(\N)Cc2ccc([N+](=O)[O-])cc2)cc(OC)c1OC	0%	-3	-22%	15µM*	3.7µM*	3%
Cc1cccc(Cn2c(NCC(C)O)nc3c2c(=O)n(C)c(=O)n3C)c1 (centres undefined)	-17%	-11	-23%	10µM*	12µM*	3%
Cc1cc(C)c2nc(N3C(=O)C(O)=C(C(=O)c4ccco4)C3c3ccco3)sc2c1 (centres undefined)	13%	26	-36%	?	?	-11%
C/C=C(\C)CN1CCN(c2cc(C)ccc2C)CC1	-17%	21	-1%	-14%	?	2%
Cc1ccc(/C=N/NC(=O)c2c(C)nc3ccc(Br)cn23)cc1	?	71	-8%	0.58µM*	0.73µM*	·
COc1ccc(OC)c(/C=N\Nc2nccs2)c1	-13%	5	1%	?	?	·
COc1ccccc1NC(=O)Nc1nc(C(C)(C)C)cs1	?	-83*	-30%	-23%	16µM*	6%
CCCC(=NCCc1c(C)[nH]c2ccccc12)C1=C(O)CC(c2ccccc2)CC1=O (centres undefined)	?	7	-6%	1.3µM*	0.58µM*	5%
COC(=O)c1c(NC(=O)CN2CCCC(C)C2)c2c(C)cccc2n1C (centres undefined)	4%	-11	-11%	6.5µM*	?	5%
COc1ccc(N(C)C(=O)c2cc3c(s2)-c2c(C)cccc2OC3)c(OC)c1	?	-7	-39%	21µM*	?	5%
COc1ccc(C(C)=NNS(=O)(=O)c2ccc(C)cc2)cc1OC	2%	?	-24%	?	-20%	·
O=C(Cc1cn(Cc2cccc(Cl)c2)c2ccccc12)N1CCCCCC1	?	-65*	-9%	?	?	2%
COc1ccccc1C1CN(CC(=O)N[C@H]2CCCCNC2=O)Cc2ccccc2O1 (some centres undefined)	·	·	·	?	4%[9.04 µM]	·
CCOC(=O)c1ccc(NC(=O)Cn2c(=O)cc(C(F)(F)F)c3c(C)nn(C)c32)cc1	-20%	·	-23%	16%	-12%	8%
CCn1nnc2cc(C(=O)N3CCC(C(=O)OC)CC3)ccc21	1%	38	-13%	-2%	2%	1%
O=c1ccsn1Cc1ccccc1	?	-101*	-30%	0.65µM*	0.29µM*	14%
O=C(NCc1ccc(N2CCCC2=O)cc1)c1ccc(F)cc1	-8%	33	-1%	2%	2%	4%
SMILES	TGFb inhibitor	IL1B secr inh	HepG2 tox	DT40 TDP1 no CPT	TDP1 cell CPT	TDP1 inh
O=C(Nc1ccc([N+](=O)[O-])cc1)Nc1ccc(N2CCOCC2)c2nonc12	-4%	?	-3%	23µM*	21µM*	0%
CCCCn1c(SCC(=O)N2CCCc3ccccc32)nc2c1c(=O)n(C)c(=O)n2C	?	22	-19%	22µM*	18µM*	4%
N#CCOc1nc(N2CCCCC2)nc(N2CCCCC2)n1	-4%	-3	-17%	-28%	?	6%
Cc1c(C(=O)N2CCN(c3ccccc3)CC2)sc2nc3n(c(=O)c12)CCC3	-3%	3	-7%	7%	-20%	2%
CCOC(=O)C1=CC[C@]2(C)c3c(c4ccccc4n3C)C(=O)C1N2C	-2%	26	4%	-13%	-22%	-1%
Cc1ccc(NC(=O)c2ccc(-n3nncc3-c3ccccc3)cc2)cc1	-1%	·	-12%	16µM*	?	1%
CC1CCCCN1C(=O)Cn1ncc2c3ccccc3n(Cc3ccccc3F)c2c1=O (centres undefined)	?	·	-17%	9.2µM*	9.2µM*	0%
COc1ccc2[nH]c(C)c(CCNC(=S)Nc3ccccc3OC)c2c1	-31%	-13	-17%	23µM*	18µM*	9%
CC1=NN(C(=O)c2ccccc2C)C(O)(c2ccc(Cl)cc2)C1 (centres undefined)	5%	11	-12%	?	?	·
COc1ccc(NC(=O)C2Cc3c(-c4ccc(NC(C)=O)cc4)ccnc3O2)cc1OC (centres undefined)	12%	-30	-1%	?	?	·
CC1CCC(NC(=O)CSc2nnnn2C)CC1 (centres undefined)	15%	-23	0%	-17%	3%	1%
CC(/C=N/NC(=O)c1nnn(-c2nonc2N)c1C(C)C)=C\c1ccco1	-22%	0	-10%	?	?	-3%
